# Test results from paper PMC4336329 (PLoS ONE, 2015).
# The campaign covered roughly 310,000 compounds. About 14,000 (4.5%) showed an effect of 50% or more. The effect is printed as a negative number. Many of the other results were omitted from the sample, so strong results are more common in it than they were.
# Molecular target: human ether-à-go-go-related gene (hERG) potassium channel (human, UniProt Q12809)
# Test: primary screen, population patch clamp on CHO cells stably expressing hERG; higher = less effect of the substance
# 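Further: peak tail current of the secondary pulse compared with the same well before compound.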
# Chain of human ether-à-go-go-related gene (hERG) potassium channel (Q12809 whole entry, looked up): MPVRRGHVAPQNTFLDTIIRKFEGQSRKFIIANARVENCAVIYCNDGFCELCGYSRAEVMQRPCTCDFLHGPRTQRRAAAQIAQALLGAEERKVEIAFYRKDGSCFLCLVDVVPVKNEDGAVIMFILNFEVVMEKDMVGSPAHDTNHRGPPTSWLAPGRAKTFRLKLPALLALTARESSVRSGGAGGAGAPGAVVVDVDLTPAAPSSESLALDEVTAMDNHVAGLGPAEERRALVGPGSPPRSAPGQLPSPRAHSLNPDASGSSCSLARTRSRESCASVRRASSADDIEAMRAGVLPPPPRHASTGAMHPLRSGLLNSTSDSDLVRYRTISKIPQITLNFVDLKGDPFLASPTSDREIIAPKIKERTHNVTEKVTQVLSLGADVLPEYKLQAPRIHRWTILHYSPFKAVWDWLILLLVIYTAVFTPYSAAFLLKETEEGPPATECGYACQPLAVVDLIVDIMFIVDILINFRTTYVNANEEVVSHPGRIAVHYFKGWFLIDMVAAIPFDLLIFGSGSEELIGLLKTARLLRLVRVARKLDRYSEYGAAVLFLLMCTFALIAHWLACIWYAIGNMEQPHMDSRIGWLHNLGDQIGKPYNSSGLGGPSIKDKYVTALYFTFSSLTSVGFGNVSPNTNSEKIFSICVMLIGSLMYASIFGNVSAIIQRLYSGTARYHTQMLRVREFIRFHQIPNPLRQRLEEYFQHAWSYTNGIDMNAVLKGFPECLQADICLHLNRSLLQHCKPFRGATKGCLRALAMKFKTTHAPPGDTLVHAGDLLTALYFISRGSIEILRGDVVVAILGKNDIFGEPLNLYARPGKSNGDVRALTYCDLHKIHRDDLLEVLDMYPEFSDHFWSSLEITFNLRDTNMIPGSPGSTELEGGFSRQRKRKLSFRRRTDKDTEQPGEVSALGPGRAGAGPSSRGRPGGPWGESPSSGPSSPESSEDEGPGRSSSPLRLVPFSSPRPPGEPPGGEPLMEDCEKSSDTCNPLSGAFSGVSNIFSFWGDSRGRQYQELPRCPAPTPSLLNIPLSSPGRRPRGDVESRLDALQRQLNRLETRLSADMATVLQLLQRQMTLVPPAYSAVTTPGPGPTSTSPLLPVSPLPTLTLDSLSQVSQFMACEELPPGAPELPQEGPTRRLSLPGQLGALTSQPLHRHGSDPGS
row,SMILES,"hERG current change (%, negative = inhibition) at 10uM [%]"
1,Cc1cccc(NC(=O)CCn2nc(C)cc2C)c1,9.02
2,Br.CCCCCCCCCn1c2c(c(=N)c3c1CCC3)CCC2,-74.1
3,CN1CCN(Cc2c(O)ccc3occ(C(=O)c4ccccc4)c23)CC1,-39.3
4,CN(C)CCn1cnc2c1c(=O)[nH]c(=O)n2Cc1ccccc1.Cl,27.6
5,Cc1nc2sccn2c(=O)c1CCN1CCC(=C(c2ccc(F)cc2)c2ccc(F)cc2)CC1,-78.6
6,COc1ccc(OC)c(C(c2nnnn2Cc2ccccc2)N2CCN(C3CCCCC3)CC2)c1.Cl (centres unmarked),-53.9
7,Cc1ccc(NC(=O)/C(=C/c2ccc([N+](=O)[O-])cc2)NC(=O)c2ccccc2)cc1,-12
8,COc1cc(SC)ccc1C(=O)N1CCN(c2ccccc2)CC1,-17.2
9,COCCn1c(SC(C)C(=O)Nc2ccc(Cl)cn2)nnc1-c1ccncc1 (centres unmarked),4.13
10,NS(=O)(=O)c1ccc(CCNC(=O)COC(=O)CCSc2ccc(Cl)cc2)cc1,-18.5
11,CCn1ccnc1CN1CCc2c([nH]c3ccccc23)C1C(C)(C)C (centres unmarked),-59.7
12,CCN(Cc1ccncc1)C(=O)c1cc(COc2ccc(C)c(C)c2)on1,-69.5
13,CCC1=C(OC(=O)N(CC)CC)N2C(=O)OC(=NCc3ccccc3)[C@]2(C)[C@H]2C1=CC[C@H]1C(=O)NC(=O)[C@H]12,-6.14
14,COc1ccc(NS(=O)(=O)c2cccc(C(=O)NNC(=O)CNC(=O)c3ccc(C)cc3)c2)cc1,-2.64
15,CCOC(=O)c1cnc2c(OC)cccc2c1N1CCN(c2ccc(OC)cc2)CC1,-47.1
16,COC(=O)c1ccc(COC(=O)c2c(C)nn(Cc3ccccc3Cl)c2Cl)o1,10.9
17,Cc1cc(C)cc(NC(=O)C2CCCN2S(=O)(=O)c2ccc3c(c2)C(C)(C)C(=O)N3C)c1 (centres unmarked),-38.7
18,N#CC1(NC(=O)COc2ccc3oc4ccccc4c3c2)CCCCC1,12.1
19,O=C(c1ccc2nc[nH]c2c1)N1CCN(c2ncc(C(F)(F)F)cc2Cl)CC1,-53.6
20,COc1ccc(/C(N)=N/OC(=O)Cc2ccc(C)cc2)cc1,9.68
21,CCOc1ccc(Br)cc1S(=O)(=O)N1CCC(C(N)=O)CC1,-8.56
22,O=C(CCC(=O)N1CCOc2ccc(Cl)cc21)NCCCN1CCC(Cc2ccccc2)CC1,-75
23,Cc1csc(SCCN2C(=O)c3ccccc3C2=O)n1,2.6

row,SMILES,"hERG current change (%, negative = inhibition) at 10uM [%]"
1,CS(=O)(=O)N1N=C(c2ccccc2)CC1c1ccc2c(c1)OCO2 (centres unmarked),13.9
2,Cc1oc(-c2ccc(Cl)cc2)nc1CN1CCC(C(=O)NCC2CCCO2)CC1 (centres unmarked),-70.1
3,Cc1noc(C)c1COc1ccc(C(=O)OCC(=O)N2CC3(C)CC2CC(C)(C)C3)cc1 (centres unmarked),-6.44
4,Cc1cccc(NC(=O)CC2C(=O)NCCN2C(=S)Nc2ccccc2)c1 (centres unmarked),1.17
5,NC(=O)c1ccc[n+](CC(=O)c2cccc([N+](=O)[O-])c2)c1.[Br-],16.9
6,CCN(CC)CC(O)Cn1c(-c2cccc(Cl)c2)nc2cc(C)c(C)cc21 (centres unmarked),-62.8
7,CCOc1ccc(S(N)(=O)=O)cc1-c1nc2c(C(C)(C)C)nn(C)c2c(=O)[nH]1,10.9
8,Cc1sc2nc(CN3CCOCC3)nc(NS(=O)(=O)c3ccc4c(c3)OCCO4)c2c1C,6.33
9,Cc1cc(C)n2c3c(c(C#N)c2n1)CC(C)(C)OC3,2.81
10,C=C(Cl)CSC(=S)N(CC)CC,12.1
11,O=C(CCn1c(=O)oc2ccccc21)Nc1cccc(Cl)c1,-2.8
12,Cc1cccc(N2CCN(S(=O)(=O)c3c(C(=O)N4CCCCC4)c(C)n(C)c3C)CC2)c1C,-9.26
13,COc1ccc(/C=C2/SC(=S)N(CCCC(=O)Nc3cccc(O)c3)C2=O)cc1,9.11
14,COc1ccc(CCN(C)c2ccc(C(N)=O)cc2[N+](=O)[O-])cc1OC,-6.3
15,C#CCOCCOCCOCCNc1nc(N2CCN(C(=O)CCCCCCCCCCNC(=O)[C@@H](CCC(=O)O)n3cc(CCCCCN)nn3)CC2)nc(N2CCN(C(=O)CCCCCCCCCCNC(=O)[C@H](CO)n3cc(CCCSC)nn3)CC2)n1,11.9
16,Brc1cnc(N2CCCCC2)nc1N1CCOCC1,-6.45
17,COc1ccc(C(=O)NCC(=O)NCC(=O)OCC(=O)c2ccc(C)cc2)cc1,4.23
18,CCOc1ccc(S(=O)(=O)n2ccc(C)n2)cc1,10.9
19,CCN1CCC(NC(=O)Nc2cccc(C(F)(F)F)c2)CC1,-51.1
20,CCN(CC)CCNC(=S)NC(=O)c1cn(-c2ccccc2)nc1-c1ccc(OC)cc1,-27.3
21,Cc1cc(C(=O)NC2CC(C)(C)Cc3c2cnn3-c2ccccc2)n[nH]1 (centres unmarked),-19.2
22,COc1cccc(CN(CC(=O)NCC2CCCO2)C(=O)CNS(=O)(=O)c2ccccc2)c1 (centres unmarked),7.52
23,Cc1cccc2cc(COC(=O)C(C)C)c(=O)[nH]c12,-69.3

row,SMILES,"hERG current change (%, negative = inhibition) at 10uM [%]"
1,O=C(NCCc1c[nH]c2ccccc12)/C(=C\c1cccnc1)NC(=O)c1ccccc1Br,-65.1
2,COc1cccc(CNC(=O)CSc2ccc(-c3ccco3)nn2)c1,2.15
3,CCCCOC(=O)c1ccc(Nc2ccc([N+](=O)[O-])cn2)cc1,14.5
4,CC(C)NC(=O)C1CCN(C2CCN(CC3CC=CCC3)CC2)CC1 (centres unmarked),-15
5,COc1cc(OC)cc(Oc2ccc(S(=O)(=O)N3CCCCC3)cc2[N+](=O)[O-])c1,1.5
6,Cc1nn(-c2ccccc2)c(N)c1Sc1cccc([N+](=O)[O-])c1.Cl,-65.9
7,Cc1ccccc1/C=C\c1nc2ccccc2c(=O)[nH]1,10.5
8,CC1Cc2cc(/C(O)=C3\C(=O)C(=O)N(CCN(C)C)C3c3ccccc3F)ccc2O1 (centres unmarked),2.94
9,C=CCSc1nnnn1-c1ccc(OC)cc1,-20
10,COCc1ccc(CN2CCCC(CCC(=O)NCc3ccc(C)o3)C2)o1 (centres unmarked),-16.7
11,CCOC(=O)c1c(NC(=O)c2cccc(N3C(=O)CCC3=O)c2)sc(C)c1C,5.4
12,CC(Oc1ccc(F)cc1F)C(=O)NNC(=S)NCC1CCCO1 (centres unmarked),9.12
13,N#Cc1nc(-c2ccco2)oc1NCc1ccc(F)cc1,-4.84
14,CN1N=C(C(=O)N2CCN(c3ccc([N+](=O)[O-])cc3)CC2)CCC1=O,-73
15,Cc1cccc(C)c1OCC(O)CNC(C)c1ccccc1.Cl (centres unmarked),-13.7
16,CN(C1CCCCC1)S(=O)(=O)c1ccc(S(=O)(=O)N2CCN(C(=O)c3ccccc3F)CC2)cc1,-12.2
17,COc1ccc(-c2cc(C(=O)Nc3ccccc3F)on2)cc1,23.3
18,Cc1nc(SCc2nc3ccccc3[nH]2)c2oc3ccccc3c2n1,1.04
19,CC(=O)c1c(C)[nH]c(C(=O)CSc2nnc(-c3cccs3)n2Cc2ccccc2)c1C,-25.6
20,Cc1ccc(C(=O)COC(=O)c2cc(Cl)ccc2O)cc1[N+](=O)[O-],10.4
21,Cc1ccccc1Nc1c([N+](=O)[O-])ccc2c1=NC1(CCCCC1)N=2,-16.6
22,O=C(CNC(=O)c1cccs1)c1ccc(Br)cc1,12.2
23,Cc1ccc(-c2nc(CS(=O)(=O)CC(=O)NCc3cccc(F)c3)c(C)o2)cc1,9.53

row,SMILES,"hERG current change (%, negative = inhibition) at 10uM [%]"
1,CN(Cc1ccccn1)Cc1nc(COc2ccccc2)no1,-2.85
2,O=C1c2ccccc2C(=O)N1Cc1ccco1,-3.32
3,c1ccc(Oc2cccc(OCCn3cncn3)c2)cc1,-12.7
4,CCCCC/C(=N/O)c1c(C)[nH]c2ccccc12,4.53
5,O=C(CCCCCN1C(=O)c2cccc3cccc(c23)C1=O)NCc1ccco1,13.2
6,O=c1[nH]c(=S)n(CCC2=CCCCC2)c(O)c1C=NCCCn1ccnc1,-69.3
7,COc1ccc(NC(=O)Nc2c(C)n(C)n(-c3ccccc3)c2=O)cc1,-18.6
8,Cc1nc(N2CCN(C(=O)c3ccco3)CC2)c2c3c(sc2n1)CCC3,-54.8
9,Cc1cc(C)nc(SCCCNCc2ccccc2)n1.Cl,-3.19
10,Cc1ccc(CNC(=O)CNS(=O)(=O)c2ccc3nc(C)sc3c2)cc1,-64.6
11,CCn1c(=N)n(CC(O)c2cccs2)c2ccccc21.Cl (centres unmarked),-60.4
12,Nc1nc(SCC(=O)NCCCO)nc2sc3c(c12)CCC3,-3.17
13,O=C(N/N=C/C=C/c1ccccc1)C1CC1(c1ccccc1)c1ccccc1 (centres unmarked),-1.54
14,Cc1ccc(OCCCCN2CCCCC2)c(Br)c1.O=C(O)C(=O)O,-62.6
15,CCOC(=O)c1c(NC(=O)c2cccs2)sc(C)c1C,3.46
16,Cc1cc(C)nc(-n2nc(C)cc2NC(=O)C(C)C)n1,16.9
17,CCOC(=O)c1c(C)nsc1NC(=O)C1CCCCC1,17.3
18,Cn1cc(CNCCCn2ncc3ccccc32)c(-c2ccccc2F)n1,-36.3
19,CC(C)n1c(O)c(N=NC(=O)C2COc3ccccc3O2)c2ccccc21 (centres unmarked),12.4
20,N#C/C(=C(/O)COC(=O)c1cccnc1Cl)c1nc2ccccc2[nH]1,25.6
